# High-throughput results as filed in PubChem.
# Sampled rows, rich in hits. Any-hit rate of the full collection: about 2.5%.
# Cruzain noTriton = qHTS Assay for Promiscuous and Specific Inhibitors of Cruzain (without detergent); purified cruzain, Z-FR-AMC fluorescence, no detergent; AID 1476, 2009; 200,000 tested, 2.3% active; Potency, µM, usual class: inhibitors; note: nearly all actives have a fitted effect of over 40% in size
# Target sequence (P25779 123-467 limits assumed): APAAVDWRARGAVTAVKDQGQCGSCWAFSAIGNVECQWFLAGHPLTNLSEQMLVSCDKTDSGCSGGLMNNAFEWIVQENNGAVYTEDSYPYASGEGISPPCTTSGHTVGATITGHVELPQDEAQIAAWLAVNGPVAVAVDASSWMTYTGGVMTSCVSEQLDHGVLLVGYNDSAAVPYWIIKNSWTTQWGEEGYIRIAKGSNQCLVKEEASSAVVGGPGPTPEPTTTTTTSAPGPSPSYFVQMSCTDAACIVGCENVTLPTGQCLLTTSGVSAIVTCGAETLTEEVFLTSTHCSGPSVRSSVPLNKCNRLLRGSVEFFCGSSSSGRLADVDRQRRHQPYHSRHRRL
#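 Purified cruzain at 1.5 nM, pre-incubated 15 min with compound at room temperature in 100 mM sodium acetate pH 5.5, 5 mM DTT, 0.00005% Triton X-100. Reaction started with 2 uM Z-FR-AMC; AMC fluorescence increase over 60 s gives rate.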
# Cruzain inh Det = qHTS Assay for Promiscuous and Specific Inhibitors of Cruzain (with detergent); Cruzipain (Trypanosoma cruzi), P25779; purified cruzain, Z-FR-AMC fluorescence, 0.01% Triton; Potency, µM, most hits filed as inhibitors; 200,000 tested, 0.43% active; note: nearly all actives have a fitted effect of over 40% in size
#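 Z-FR-AMC hydrolysis (2 uM substrate) by cruzain (1.5 nM) monitored kinetically at ex 360/em 450 nm after 15 min room-temperature compound exposure; 0.01% Triton X-100, pH 5.5, 5 mM DTT.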
# Numbers stand for hits; 0 = inactive; ? = inconclusive. Calls come from the whole dose curve; as a rule, active = well fitted curve in the direction sought with a large enough effect; inconclusive = small, poorly fitted or top-dose-only effect, or another doubt; inactive = no such curve, though single readings can be large; an effect the other way counts as inactive or inconclusive.
SMILES,Cruzain noTriton,Cruzain inh Det
Cc1cc(C)c2nc(NC(=O)c3cccc(S(=O)(=O)N4CCc5ccccc54)c3)sc2c1,3.98µM,0
COc1cccc(OCc2nnc(SCC(=O)N3c4ccccc4Sc4ccc(Cl)cc43)o2)c1,?,0
O=C1/C(=C/c2c[nH]c3ccccc23)CCC/C1=C\c1c[nH]c2ccccc12,25µM,0
Cc1ccc(N=CC2=C(O)CC(c3ccco3)CC2=O)cc1 (configuration not stated),0,0
OC(CNCC1CCCO1)Cn1c2ccc(Cl)cc2c2cc(Cl)ccc21 (configuration not stated),?,0
O=C(COC(=O)CNC(=O)c1ccccc1)Nc1nc(-c2ccccc2)cs1,?,25µM
O=C1c2cccc(O)c2C(=O)c2c(O[C@@H]3O[C@H](CO)[C@@H](O)[C@H](O)[C@@H]3O)cccc21,0,0
CCN(CC)S(=O)(=O)c1ccc(OC)c(NC(=O)c2cc([N+](=O)[O-])ccc2Cl)c1,0,0
Cc1ccc(C(=O)NC(=C(Cl)Cl)S(=O)(=O)c2ccc(C)cc2)cc1,0,0
Cn1nccc1C(=O)OCC(=O)Nc1nc(-c2ccccc2)cs1,0,0
CCc1nn2c(=O)cc(COC(=O)c3ccccc3NC(=O)COc3ccccc3C)nc2s1,0,0
Cc1ccc(S(=O)(=O)N(C(=O)c2ccncc2)c2ccc3oc4c(c3c2)CCCC4)cc1[N+](=O)[O-],13µM,0
O=C(NC1CCCC1)c1ccc2c(c1)N(Cc1ccccc1)C(=O)c1ccccc1S2,?,0
O=C(CSc1nnc(-c2c[nH]c3ccccc23)o1)N1c2ccccc2CCc2ccccc21,?,0
N#C/C(=C\c1cc([N+](=O)[O-])c(N2CCOCC2)cc1N1CCOCC1)c1nc2ccccc2[nH]1,?,0
O=C(Cn1nc2c(cc1=O)CCCC2)NCc1ccccc1,0,0
CCOCCCn1c(SCC(=O)NCc2ccccc2)nc2c(sc3ccccc32)c1=O,0,0
CC(=O)c1cccc(NC(=O)c2nc(-c3ccccc3)n(-c3ccccc3C)n2)c1,7.9µM,0
Cc1ccc(Cl)cc1-n1ncc2c(N3CCC(C)CC3)ncnc21,0,0
COC(=O)c1ccc(NC(=O)CN2C(=O)CC(c3ccccc3)Sc3ccccc32)cc1 (configuration not stated),0,0
O=C(CSc1nc2ccccc2o1)N1c2ccccc2Sc2ccccc21,?,0
Cc1cccc(NC(=O)N[C@@H]2N=C(c3ccccc3)c3ccccc3N(CC(=O)c3ccccc3C)C2=O)c1,32µM,0
O=C(Nc1cccc2ccccc12)c1nn(C23CC4CC(CC(C4)C2)C3)cc1Br,10µM,0
Cc1nn(CC(=O)NC2CC2)c(=O)c2cc3cc(F)ccc3n12,0,0
N#Cc1c(NC(=S)NC(=O)c2ccccc2)sc2c1CCC2,0,0
SMILES,Cruzain noTriton,Cruzain inh Det
COc1ccc(C2Nc3ccccc3C(=O)N2Cc2ccco2)cc1COc1ccccc1F (configuration not stated),25µM,0
Cc1ccc2c(c1)c1nnc(SCC(=O)N3CCN(c4ccc(F)cc4)CC3)nc1n2CC(=O)O,0,28µM
COc1ccccc1Cn1c(=O)c2ccccc2n2c(SCc3csc(C)n3)nnc12,0,0
Cc1cccc(CN2C(=O)c3ccccc3Sc3ccc(C(=O)NC4CCCCC4)cc32)c1,12.6µM,0
O=c1oc2ccc(Br)cc2cc1-c1csc(-c2ccccc2)n1,0,0
CCOC(=O)c1c(C)[nH]c(C(=O)CSc2ccc(Cl)cc2)c1C,?,0
Cl/C=C/Cl,0,0
ClCc1ccccc1,0,0
COc1ccccc1/C=N/n1c(N)c(S(=O)(=O)c2cccs2)c2nc3ccccc3nc21,7.9µM,0
Cc1cc(C)c(-c2csc(Cc3nc(-c4cc5ccccc5oc4=O)cs3)n2)cc1C,10µM,0
CN(c1ccc(OCC(=O)Nc2nc(-c3ccccc3)cs2)cc1)S(=O)(=O)c1ccc(F)cc1,7.94µM,0
Cc1c(C)n(Cc2ccccc2)c2ccc(C(=O)NCc3ccc(OC(C)C)cc3)cc12,25µM,0
CCOc1ccccc1-c1ccc(C(=O)O)s1,?,0
C/C(CC(=O)Nc1ccc(OCc2ccccc2)cc1)=N\NC(=O)C(=O)Nc1cccc(C)c1,32µM,0
O=C(Cc1ccccc1)Nc1ccc(NC(=O)c2cccc(Cl)c2)cc1,25µM,0
O=C(CSc1nc2ccccc2s1)N1c2ccccc2Sc2ccc(Cl)cc21,16µM,0
Cc1ccccc1CCNC(=O)c1ccc2c(c1)c(C)c(C)n2Cc1ccccc1,20µM,0
CC1=CC(C)(C)N(C(=O)CN2C(=O)c3ccccc3C2=O)c2ccc(C)cc21,0,0
COc1ccc(NC(=O)NCCn2nnc3cc(S(=O)(=O)N(C)C)ccc32)cc1,0,0
CC(C)C(=O)NNC(=O)CSc1nc(C2CCCCC2)nc2ccccc12,0,0
O=C1OCCN1C(=O)[C@H]1[C@H](c2ccc(F)cc2)C(c2ccc(F)cc2)=NN1c1ccc(Br)cc1,25µM,0
CC(=O)O[C@H]1CC[C@@]2(C)[C@@H](CC[C@H]3[C@H]2CC(=O)[C@@]2(C)[C@@H]3C[C@H]3CC(C)=CC(=O)[C@H]32)C1,0,0
Cc1ccc(N2C(=O)[C@@H]3[C@H](C2=O)[C@H]2C=CC=NN2[C@@H]3C(=O)Nc2ccc(Cl)cc2)cc1,0,0
O=C(NCC(c1ccco1)S(=O)(=O)c1ccc(Cl)cc1)c1ccccc1F (configuration not stated),0,0
COc1cc(C2C(C#N)=C(N)Oc3c2ccc2ccccc32)ccc1OCC(=O)Nc1ccc(C)cc1 (configuration not stated),10µM,0
SMILES,Cruzain noTriton,Cruzain inh Det
O=C(CN1C(=O)c2ccccc2C1=O)Nc1ccc2c(c1)OCO2,0,0
Cc1cccc(-n2c(/C=C/c3c(C)[nH]c4ccccc34)nc3ccccc3c2=O)c1,0,0
CCOC(=O)C(NC(=O)NC1CCCCC1)(c1ccccc1)C(F)(F)F (configuration not stated),3.2µM,0
C[C@@]1(C(NC(=O)c2ccc(-c3ccccc3)cc2)c2ccc(Cl)cc2)C[C@H]1C1CCCCC1 (some centres not stated),?,0
COc1cccc(NC(=O)CSc2nc3c(c(-c4ccco4)c2C#N)CCCC3)c1,6.3µM,0
CN1CCN(c2ncnc3ccc(-c4ccccc4Cl)cc23)CC1,0,0
COc1ccccc1CNc1nc(-c2ccco2)nn1S(C)(=O)=O,0,0
CCCCCC(=O)Nc1ccc(NC(=O)c2cc3ccccc3o2)c(OC)c1,?,0
COc1ccc(-c2cn3nc(N4CCCC(C(=O)Nc5cccc(OC)c5)C4)sc3n2)cc1 (configuration not stated),0,0
CCOC(=O)c1c(NC(=O)c2ccc(C)cc2)sc2c1CCCCC2,0,0
Cc1ccc(NC(=O)c2ccc(NC(=O)N3CCSc4ncccc43)cc2)c(Cl)c1,0,0
CCN(CC)C(=O)C1CCN(C(=O)c2cnn(-c3ccccc3)c2-n2cccc2)CC1,0,0
CCOC(=O)c1c(C)[nH]c(C(=O)CSc2nnc(Nc3ccccc3F)s2)c1C,13µM,0
Cc1nn(-c2ccc([N+](=O)[O-])cc2)c2c1C(c1cccc(Br)c1)N1C(=N2)C(=O)Nc2ccccc21 (configuration not stated),4µM,0
